Screens deposited in PubChem by National Center for Advancing Translational Sciences (NCATS).
Most compounds without a hit are left out; they make up all but 5.5% or so of the library.
CtBP-E1A inh: inhibitors of CtBP/E1A interaction; hit rate 0.49% among 340,000; activity change, % (test concentration not listed); AlphaScreen GST-E1A/His-CtBP binding, 1536-well; active compounds read low; in the data active = activity change below about -65%; inconclusive = mostly about -30% to -63%; note: % is set by controls: 0 for no effect and ±100 for the full control effect
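Protein mix (5X: 125 nM each GST-E1A, His-CtBP) was incubated with pinned compound 2 h at 37 deg C in dark, in 50 mM Tris pH 8.0 buffer with 300 mM NaCl. Glutathione donor and nickel acceptor beads followed; AlphaScreen signal read after 1 h.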
VP16 counter: inhibits Gal4-VP16 luciferase reporter, ROR gamma counter-screen. Potency, µM (highest dose often 53.6 µM), without a hit: at the top dose activity, negative = inhibition, most hits filed as inhibitors. hit rate 3.5% among 310,000. Drosophila S2 Gal4-VP16 UAS-luciferase, luminescence, 20 h;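 note: Gal4-VP16 expression switched on by copper sulfate through the metallothionein promoter; potency is the fitted concentration of half-maximal effect; % is set by controls: 0 for no effect and ±100 for the full control effect; nearly all actives have a fitted effect of over 50% in size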
CBFb-RUNX1 inh: inhibitors of human CBF-beta and RUNX1 interaction; 230,000 tested, under 10 active; AlphaScreen CBFb-His/RUNX1-biotin binding, biochemical; Q01196+Q13951; Potency, µM (top dose mostly 59.8 µM), without a hit: top-dose activity, negative = inhibition, hits mostly inhibitors; note: % of control where 0% means no effect
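Bead-based AlphaScreen assay; binding partners His-tagged CBF-beta and biotinylated RUNX1 at 30 nM each. Compound exposure 15 min after a 20-min protein preincubation; bead step 90 min; all steps at room temperature.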
RORg inh: blocks mouse ROR gamma transcriptional activity; Potency, µM (series often up to 53.6 µM), for inactives: at the top dose activity change, negative = inhibition, hits mostly inhibitors; P51450; Drosophila S2 Gal4-RORgamma UAS-luciferase reporter, 20 h; hit rate 5.4% among 310,000; note: potency is the fitted concentration of half-maximal effect; % is set by controls: 0 for no effect and ±100 for the full control effect; nearly all actives have a fitted effect of over 60% in size
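Luciferase reporter read in Schneider cells carrying Gal4-RORγ (mouse) and UAS-Photinus luciferase; cells given compound 1 h before 700 uM copper sulfate induction, then incubated 20 h at ambient temperature.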
Six1-Eya2 blk: inhibitors of human Six1/Eya2 interaction; AID 651725; activity change, % (concentration not given with the values); hit rate 0.56% among 360,000; AlphaScreen GST-Six1/His-Eya2 binding, biochemical; active compounds read low; Q15475+O00167; in the data active = activity change below about -65%; inconclusive = mostly about -30% to -63%; note: % is set by controls: 0 for no effect and ±100 for the full control effect
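Homogeneous AlphaScreen proximity assay pairing GST-Six1 with His-tagged Eya2 (added as 5X mix: 250 nM and 500 nM) in 50 mM Tris pH 8.0, 300 mM NaCl, 1 mM TCEP. Glutathione donor and nickel acceptor beads; 1 h, 37 °C, dark.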
MBNL1-CUG inh: MBNL1-poly(CUG) RNA binding inhibition | Q9NR56 | TR-FRET MBNL1-His/biotin-(CUG)12 binding, 665/545 ratio | Potency, µM (top dose mostly 57.5 µM), without a hit: top-dose activity change, negative = inhibition, actives largely listed as inhibitors | hit rate 0.036% among 280,000 | AID 2675; active = well fitted inhibition curve with a large enough effect in the signal ratio, with a control signal flat, not every such curve was filed as active; inconclusive = small, poorly fitted or top-dose-only effect, or effect the other way, or a change in a side signal; inactive = no such curve, though single readings can be large or run the other way; the % refers to the signal ratio; note: potency is the fitted concentration of half-maximal effect; % is set by controls: 0 for no effect and ±100 for the full control effect
Target sequence (Q9NR56 whole entry, looked up): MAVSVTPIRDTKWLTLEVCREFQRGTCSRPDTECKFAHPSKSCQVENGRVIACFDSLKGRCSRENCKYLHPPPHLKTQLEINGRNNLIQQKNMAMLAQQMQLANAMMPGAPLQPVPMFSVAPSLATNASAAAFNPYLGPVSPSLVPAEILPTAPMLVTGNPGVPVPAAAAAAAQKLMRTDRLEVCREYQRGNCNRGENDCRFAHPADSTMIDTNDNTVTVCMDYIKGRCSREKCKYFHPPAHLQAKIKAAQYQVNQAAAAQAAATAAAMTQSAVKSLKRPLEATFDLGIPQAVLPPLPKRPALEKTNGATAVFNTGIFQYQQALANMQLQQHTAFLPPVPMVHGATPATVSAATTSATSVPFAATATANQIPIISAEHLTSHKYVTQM
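Compound titration spanned 92 nM–58 uM against the MBNL1-His/biotin-(CUG)12 complex. After 60 min at room temperature with 5 nM streptavidin-XL665 and 0.055 ng/ul terbium anti-His, ratiometric 665/545 nm emission (Ex 340 nm) normalized to controls.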
* = called active by the depositor; u = inconclusive; x = no result given; [ ] = remark or other dose. Unless noted, calls come from the whole dose curve; as a rule, active = well fitted curve in the direction sought with a large enough effect; inconclusive = small, poorly fitted or top-dose-only effect, or another doubt; inactive = no such curve, though single readings can be large; an effect the other way counts as inactive or inconclusive.

SMILES | CtBP-E1A inh | VP16 counter | CBFb-RUNX1 inh | RORg inh | Six1-Eya2 blk | MBNL1-CUG inh
Cc1ccc(CNC(=O)c2ccc(N3CCCC3=O)cc2)cc1 | 3 | 2% | 5% | 10% | 4 | -7%
COc1cccc(C=Nc2cc(C)cc(C)c2)c1O | 0 | -3% | 2% | -26% | 1 | u
COc1ccc(CNC(=O)COc2cc(O)c3c(c2)OC(C)(C)CC3=O)cc1 | -15 | -5% | x | 18% | 3 | 9%
COCCNC(=S)N/N=C(\C)c1cc2ccccc2o1 | 0 | 4.5µM* | -10% | 5µM* | -10 | u
O=C(NC(=S)Nc1ccc(Br)c(Cl)c1)C1CC1 | -6 | 7.9µM* | x | 4.5µM* | -1 | -1%
Cc1c(-c2ccc(Cl)cc2)oc(=O)c2c(N)n(-c3ccccc3)nc12 | 3 | u | 1% | 7.9µM* | -1 | 24%
S=C1NC2(CCCCC2)N=C1c1ccccc1 | 5 | 3.5µM* | -7% | 3.2µM* | 1 | x
O=C(N/N=C/c1ccc(O)cc1O)c1ccc(NC(=O)C2CCCCC2)cc1 | -90* | u | x | u | -72* | -15%
Cc1ccc2c(C)nc(Nc3nc(CSc4nc5ccccc5[nH]4)cc(=O)[nH]3)nc2c1 | -11 | 5.6µM* | -3% | u | -17 | 9%
CCC(C)Nc1c2c(nc3c(-c4ccccc4)c(C)nn13)CCC2 (configuration not stated) | 26 | -12% | u | 10µM* | 14 | -3%
COc1ccc2[nH]c(C)c(CCNC(=S)Nc3cccc(C)c3)c2c1 | -20 | 20µM* | 1% | 5µM* | -5 | u
CN(C)CCCN(C(=O)CCOc1ccccc1)c1nc2ccc(F)cc2s1 | x | 7.9µM* | 3% | 10µM* | 3 | -10%
Cc1ccc(S(=O)(=O)CCC(=O)Nc2nc(-c3ccncc3)cs2)cc1 | x | -1% | x | -9% | -5 | 2%
Cc1nc2cc(C(=O)N3CCN(C)CC3)ccc2n1C | 8 | 1% | x | -16% | 3 | 3%
COc1ccc(C(=O)/C=C/Nc2cc(C)ccn2)cc1 | 7 | u | 6% | 0.2µM* | -8 | u
Cc1ccc(-c2[nH]ncc2/C=N/n2c(COc3ccccc3)nc3ccccc3c2=O)cc1 | -1 | u | u | u | -1 | -3%
CCS(=O)(=O)NCC(c1cccnc1)N1CCN(c2ccccc2)CC1 (configuration not stated) | 0 | 2% | 2% | u | 7 | -7%
N/C(Cc1nc(-c2ccc(F)cc2)cs1)=N\O | 3 | -3% | 3% | -23% | 4 | 7%
COC(=O)c1ccc(C(/C=C/[C@@H](C)C(=O)NCCc2c[nH]c3ccccc23)NC(=O)OCc2ccccc2)cc1 (some centres not stated) | x | -7% | -8% | u | x | x
Cc1cc(C)nc(SCC(=O)Nc2nc(-c3ccccc3)c(-c3ccccc3)o2)n1 | 1 | 20µM* | 1% | 11µM* | 0 | 16%
O=C(CC[C@H]1O[C@@H](n2ccc(=O)[nH]c2=O)[C@H](O)[C@@H]1O)NCc1cccc2ccccc12 | 22 | x | x | x | 24 | x
CNC(=S)Nc1cc(C(F)(F)F)ccc1Cl | 7 | 2% | 11% | -21% | 7 | x
CC1(C)OC[C@@H]2O[C@@]3(C(=O)O)OC(C)(C)O[C@@H]3[C@@H]2O1 | x | 2% | x | -9% | x | x
S=C(NCc1ccccc1Cl)NC1CCCC1 | 2 | 8.9µM* | 4% | 6.3µM* | -3 | x
COC(=O)[C@@]1(Sc2ccc(OC)cc2)CC(=O)N[C@@H]1c1ccccc1 | 0 | x | x | x | 8 | x
SMILES | CtBP-E1A inh | VP16 counter | CBFb-RUNX1 inh | RORg inh | Six1-Eya2 blk | MBNL1-CUG inh
O=C(O)c1ccccc1NC(=O)C1CCN(S(=O)(=O)c2ccc3c(c2)OCCO3)CC1 | -22 | x | x | x | u | x
CCN1C(=O)/C(=C\c2ccncc2)SC1=Nc1ccc(C)c(C)c1 | -2 | u | -20% | 11µM* | -19 | -2%
O=C(Nc1ccc(N2CCOCC2)c(Cl)c1)c1ccc2c(c1)OCCO2 | -8 | u | 7% | 0.79µM* | 5 | -1%
c1ccc(-c2nnc(-c3ccccn3)nc2NC2CCCCC2)cc1 | -95* | u | x | -81% | -84* | 6%
COc1ccc(S(=O)(=O)NCc2cccnc2)cc1Br | x | 11µM* | x | u | -1 | -8%
CCN(CC)S(=O)(=O)c1cc(OC)ccc1N=Nc1ccc(O)c2ncccc12 | x | 1.3µM* | x | 1.3µM* | -92* | 36%
COc1cc(OC)cc(-n2nnnc2SCC(=O)N2CCCc3ccccc32)c1 | 5 | 3% | 7% | 20% | 2 | 0%
Cc1ccc(Nc2nc3ccccc3o2)cc1F | 7 | 15% | 3% | u | -2 | 0%
O=S(=O)(NCc1ccncc1)c1ccccc1 | 6 | 16µM* | 6% | 18% | -2 | 5%
C[C@H](NC(=O)c1nc[nH]c1C(=O)NCC(=O)OCc1ccccc1)c1ccccc1 | -11 | u | x | 14µM* | -7 | -6%
COCCNC(=S)NC12CC3CC(CC(C3)C1)C2 | 0 | 4.5µM* | -2% | 3.5µM* | -3 | 0%
O=C(CNS(=O)(=O)c1cccc(Cl)c1)Nc1ccc(-c2nc3ccccc3s2)cc1 | -2 | 2µM* | 1% | -35% | 1 | 73%
Cc1ccc(CNCC(O)(c2ccccc2)c2ccccc2)cc1 | x | -12% | x | u | 21 | 3%
CC(C)(C)NS(=O)(=O)c1ccc(NC(=S)NC(=O)C2CCC2)cc1 | 11 | -16% | x | 18µM* | 24 | -8%
CCN(CC(=O)Nc1ccc(OC)cc1)C(=O)c1ccccc1Sc1ccccc1C#N | 0 | x | x | x | 7 | x
S=C(NNC(=S)Nc1ccc(Cl)cc1)NNc1ccccc1 | 0 | x | x | x | -3 | x
CN(C(=O)CCN1C(=O)/C(=C/c2ccc(F)cc2)SC1=S)C1CCS(=O)(=O)C1 (configuration not stated) | 0 | x | x | x | -3 | x
COc1nccnc1NS(=O)(=O)c1ccc(NC(=S)NC(=O)/C=C/c2ccccc2)cc1 | u | u | 0% | -9% | -3 | -1%
Cc1ccc(Cn2c(C3CCCN3c3nc(-c4ccc(F)cc4)cs3)nc3cc(Cl)c(Cl)cc32)cc1 (configuration not stated) | x | x | x | x | -7 | x
CC[C@H](C)[C@H](NC(=O)[C@H](CCC(=O)O)NC(=O)[C@H](CC(N)=O)NC(=O)[C@@H](N)[C@@H](C)O)C(=O)N[C@H](C(=O)N[C@@H](CCC(=O)O)C(=O)N[C@@H](CCC(=O)O)C(=O)N[C@@H](CCC(N)=O)C(=O)N[C@@H](Cc1ccc(O)cc1)C(=O)N[C@H](C(=O)N1CCC[C@H]1C(=O)N[C@@H](CCC(N)=O)C(=O)N[C@@H](CO)C(=O)N[C@@H](CC(C)C)C(=O)N[C@@H](C)C(=O)N[C@H](C(=O)N[C@@H](CC(C)C)C(=O)N[C@@H](CCC(=O)O)C(=O)N[C@@H](CO)C(=O)N[C@H](C(=O)N[C@@H](Cc1ccccc1)C(=O)N[C@@H](CCC(N)=O)C(=O)N[C@@H](CCC(=O)O)C(=O)N[C@@H](CC(C)C)C(=O)NCC(=O)N[C@@H](CCCCN)C(=O)N[C@@H](CC(C)C)C(=O)N[C@H](C(=O)NCC(=O)N1CCC[C@H]1C(=O)N[C@@H](CC(N)=O)C(=O)N[C@@H](CO)C(=O)N[C@@H](CCC(N)=O)C(=O)O)[C@@H](C)O)C(C)C)[C@@H](C)O)[C@@H](C)O)C(C)C | x | -4% | 8% | 3% | x | x
CCn1c(-c2cc(Br)cc(OC)c2O)nc2cc(S(=O)(=O)N(C)C)ccc21 | u | 7.9µM* | -6% | 3.5µM* | u | 9%
